Screen size: about 48,000 compounds; about 13,000 (27%) showed an effect of 50% or more. The list shows a part of the results.
System: Wolbachia pipientis
Test: Anti-Wolbachia Cell-Based Screen
Assay type: functional
Parameters: scale not given: in the data most compounds retested in dose-response had high values
Details: 5 µM

Row | Compound | Percent Effect
1 | CCNC(=O)NC[C@H]1Cn2c(-c3ccccc3)cnc2CO1 | -18.82%
2 | O=C(N[C@@H]1CN(Cc2ccccc2)C[C@@H]2CCCO[C@@H]21)C1CC1.O=C(O)C(F)(F)F | -2.249%
3 | CCN1CCC(CNC(=O)Nc2cnn(CC(N)=O)c2)C1 (stereo not given) | -9.388%
4 | O=C(Cc1cccc(F)c1)N1CCc2ncnc(NC3CCC3)c2CC1 | 110%
5 | CN(C)S(=O)(=O)N1CCN(c2ccnc(N3CCCC3)n2)CC1 | 6.981%
6 | CN(CCS(=O)(=O)c1cc(Cl)ccc1Cl)CC(=O)Nc1ccc(F)cc1 | -4.797%
7 | CCCc1cc(N2CCC(NC3CCOCC3)CC2)nc(C)n1 | 29.8%
8 | CN1CCN(C(=O)Cc2cccc(F)c2)Cc2cccnc21.O=C(O)C(F)(F)F | -17.2%
9 | Cc1ccc(C)c(SCC(=O)Nc2cccc(C(=O)N(C)C)n2)c1 | -1.523%
10 | Cc1ccc([C@]2(O)CC[C@H]3CN(Cc4ccc(Cl)cc4Cl)C[C@H]32)nc1 | 121.2%
11 | CCOC(=O)c1n[nH]cc1CN1CCCC(N(C)Cc2ccccc2)C1 (stereo not given) | -2.39%
12 | CN1CCN(C(=O)c2cccn2C)Cc2cccnc21 | 105.6%
13 | NC(=O)CN(C(=O)Cc1cccc(C(F)(F)F)c1)C1CCCC1 | 0.7845%
14 | CCC(C)NC(=O)CS(=O)(=O)Cc1nc(-c2cccs2)no1 (stereo not given) | 8.727%
15 | Cn1nnn(-c2ccc(NS(=O)(=O)c3ccc(Br)cc3)cc2)c1=O | -3.296%
16 | Cn1ncc(NC(=O)c2noc3c2CCCC3)c1C(=O)N1CCCCC1 | 98.83%
17 | CCc1cnc(CN(C(C)=O)C2CCN(CC(=O)N3CCCC3)C2)o1 (stereo not given) | 113.8%
18 | CCN1CC(O)CN(C(=O)c2cccc(C(F)(F)F)c2)CC1=O (stereo not given) | 106.7%
19 | COc1cc(/C=C/c2ncc(C(=O)O)s2)cc(OC)c1 | 4.44%
20 | COCc1cncc2c1CCN(C(=O)c1ccsc1)C2 | -1.861%
21 | N#Cc1cccc(N2CCC(CO)(CCCc3ccccc3)CC2)n1 | -12.61%
22 | O=S(=O)(NCC1CCN(c2cnccn2)CC1)C1CC1 | 99.54%
23 | O=C(c1ccncc1)N1CCc2c(COCC3CC3)cncc2C1 | -2.638%
24 | CCc1nc(C2CCCN(C(=O)c3c[nH]c(C(C)C)n3)C2)no1 (stereo not given) | 7.02%
25 | CC(CC#N)NC(=O)c1cc(Br)c2c(c1)OCCO2 (stereo not given) | 3.147%
26 | Cc1cc(C(=O)N2CCC3(CC2)C(=O)N(C)CCN3CC2CC2)c(C)o1.O=C(O)C(F)(F)F | 105.3%
27 | CO[C@H]1CN(S(=O)(=O)c2ccc(C)cc2)C[C@@]12CCCO2 | 89.74%
28 | CN(Cc1ccc(Cl)cc1)C(=O)Nc1cnn(CC(N)=O)c1 | 3.306%
29 | CC(C)NC(=O)c1nnn(-c2cccc(C(F)(F)F)c2)c1C1CC1 | 8.497%
30 | CN(Cc1ccccc1)c1ncccc1CNC1CCSCC1 | -9.19%
